Shown are actives, neighbours in structure and some others; about 2.4% of the full set was active somewhere.
Epigenetic reg: epigenetic control regulation, reporter derepression; murine LDR cells, GFP reporter derepression, 30 h; Potency, µM (doses to about 53.9 µM), for the others: top-dose GFP activation, hits mostly activators; 0.2% of 280,000 active; AID 1865; further: % of control where 0% means no effect; nearly all actives have a fitted effect of over 60% in size
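In this reporter-derepression format, murine cells bearing a silenced integrated CMV-GFP locus incubate with test compound (30 h, 37 C), then are washed and imaged; fluorescent objects of 20–120 um count as induced cells.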
A549 tox: counter-screen for Nrf2 inhibitors: cytotoxicity in A549 cells; Potency, µM (series often up to 46 µM), inactives show at the highest dose activity change, negative = cytotoxicity, usual class: inhibitors; A549 ARE-Fluc cells, CellTiter-Fluor viability, 18-24 h; AID 504648; 0.16% of 390,000 active; further: on the % scale 0 is the no-effect control and ±100 the full control effect
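Cytotoxicity counterscreen: CellTiter-Fluor fluorescence was measured in A549 ARE_Fluc cells after 18-24 h of compound exposure in a concentration series. The subsequent BugLite luminescent read reports ARE-luciferase activity.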
PINK1 expr mod: modulators of PINK1 expression; Potency, µM (doses to about 76.6 µM), inactives show at the highest dose activation (PINK1 increase), actives largely listed as activators; 0.2% of 410,000 active; PINK1 immunofluorescence, high-content cytometry, 24 h; active means well fitted activation curve with a large enough effect; inconclusive means small, poorly fitted or top-dose-only effect; cell line not stated here; further: % of control where 0% means no effect; nearly all actives have a fitted effect of over 65% in size
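Stable cell line treated 24 h with compounds at 5 concentrations (CCCP controls), then fixed and immunostained for PINK1 plus nuclear and cell stains; PINK1 immunofluorescence quantified by laser-scanning microplate cytometry.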
Nrf2 activator: activates Nrf2 signaling; AREc32 ARE-luciferase reporter (MCF7-derived line), luminescence, 24 h; Potency, µM (titrated, usually from 46.1 µM), for inactives: at the highest dose activation, hits mostly activators; 0.31% of 410,000 active; AID 624171; further: % of control where 0% means no effect; nearly all actives have a fitted effect of over 65% in size
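Cells of the AREc32 ARE-luciferase line are plated in OPTI-MEM containing 5% FBS and left overnight at 37 deg C. Compounds are pinned in, incubation continues 24 hr, and firefly luciferase signal is then measured.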
Nrf2 inh: blocks Nrf2 signaling | 2.1% of 360,000 active | Potency, µM (top dose mostly 46 µM), for the others: at the highest dose activity change, negative = inhibition, usual class: inhibitors | A549 ARE-Fluc reporter, luciferase luminescence, 18-24 h; further: on the % scale 0 is the no-effect control and ±100 the full control effect; nearly all actives have a fitted effect of over 60% in size
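A549 ARE_Fluc cells, 5000/well, 5% FBS OPTI-MEM; compounds in dose-response, 18-24 h at 37 °C/5% CO2; CellTiter-Fluor viability read (Ex 405/Em 525), then BugLite luciferase luminescence = Nrf2 activity.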
An asterisk follows results filed as active; ? = inconclusive; . = no result given; ! = not active in a repeat; [ ] = remark or other dose. Unless noted, the call rests on the fitted dose curve; in most records, active means well fitted curve in the direction sought with a large enough effect; inconclusive means small, poorly fitted or top-dose-only effect, or another doubt; inactive means no such curve, though single readings can be large; an effect the other way counts as inactive or inconclusive. Potency means the concentration at half of the fitted maximal effect.

SMILES	Epigenetic reg	A549 tox	PINK1 expr mod	Nrf2 activator	Nrf2 inh
CC(=O)C1(C)CCC2C3C=C(C)C4=CC(=O)CCC4(C)C3CCC21C (stereo unspecified)	.	-5.4%	-0.6%	-0.1%	?
Cc1ccc(Cl)cc1NS(=O)(=O)c1cc2c(cc1Cl)CCC(=O)N2	.	10.5%	.	.	-25.0%
c1ccc2sc(SCSc3nc4ccccc4s3)nc2c1	0.1%	2.3%	0.6%	6.7%	13.6%
CC(C)N(C(=O)CSc1nc(Cc2ccccc2)nc2ccccc12)C(C)C	.	2.9%	2.9%	1.7%	18.4µM*
CCCCC(=O)NC(c1ccc(OC)cc1)c1ccc2cccnc2c1O (stereo unspecified)	.	.	-0.4%	0.7%	.
Cc1cccc2c1-c1sc(C(=O)NCCc3ccc(Cl)cc3)cc1CO2	2.2%	-11.5%	5.0%	3.0%	23.1µM*
COCCNC(=O)c1cc2c(s1)-c1ccc(Cl)cc1SC2	.	0.2%	8.0%	3.8%	?
COc1ccc(N2CCN(C(=O)c3ccc(N(C)S(=O)(=O)c4ccc(C)cc4)cc3)CC2)cc1	1.7%	-10.1%	-0.4%	0.5%	18.4µM*
CCC(C)Sc1cc(C(F)(F)F)c(C(=O)Nc2ccc(Cl)cc2)cn1 (stereo unspecified)	-0.3%	-5.2%	17.8µM*	5.0%	?
COc1ccc(/C=C/c2cnc3ccccc3n2)cc1OC	.	.	-0.6%	.	.
Cc1ccc(NC(=O)Cc2nc(-c3c[nH]c(C(=O)N4CCCC4)c3)cs2)c(C)c1	.	-0.5%	1.2%	8.9%	20.6µM*
O=C(NC(=S)Nc1cccc(O)c1)c1ccco1	1.1%	1.7%	1.9%	11.2µM*	?
CCCN(CCC)CCNC(=O)c1cc2c(-c3ccc(Cl)cc3)nn(C)c2s1	3.6%	23.1µM*	-3.4%	4.4%	23.1µM*!
CCOC(=O)c1cc(-c2ccc(OC)c(S(=O)(=O)N3CCN(c4ccccc4)CC3)c2)on1	0.8%	3.3%	0.7%	1.1%	?
O=C(C1CCN(c2ncnc3c2nc2n3CCCCC2)CC1)N1CCN(c2cccc(Cl)c2)CC1	-0.4%	1.3%	-0.7%	-1.5%	?
CCOC(=O)c1c(C)[nH]c(C(=O)N2CCc3cc(OC)c(OC)cc3C2)c1C	.	?	0.7%	3.7%	23.1µM*
O=C1/C(=C\c2ccc(Cl)c(Cl)c2)CN(C(=O)CCN2CCOCC2)C/C1=C/c1ccc(Cl)c(Cl)c1	.	20.6µM*	-5.9%	?	?
Cc1cccc(-c2noc(CCCC(=O)NC3CCCC3)n2)c1	.	1.6%	0.8%	0.6%	9.2µM*
O=C(OCc1ccccc1)N1CCN(/[N+]([O-])=N/Oc2ccc([N+](=O)[O-])cc2[N+](=O)[O-])CC1	.	.	0.5%	.	.
O=c1cc(-c2ccccc2Cl)oc2ccc([N+](=O)[O-])c(O)c12	0.7%	?	-1.1%	0.3%	?
COc1ccc(OC)c(N(CCN2C(=O)c3ccccc3C2=O)C(=O)CCl)c1	.	.	1.8%	12.6µM*	.
O=C(NCC(c1cccnc1)N1CCN(c2ccccc2)CC1)OCc1ccccc1 (stereo unspecified)	0.0%	-4.2%	-1.8%	0.4%	-19.9%
Cc1ccc(S(=O)(=O)N(C)CCCC(=O)Nc2ccncc2)cc1	-2.2%	-5.8%	-0.6%	-0.6%	9.2µM*
COc1cccc(C2c3c(ncn(-c4ccc(C)cc4)c3=N)Oc3ccc4ccccc4c32)c1 (stereo unspecified)	.	-18.1%	.	.	11.2%
COc1cccc(CN2CCC(n3cc(C(=O)NC4CCCC4)nn3)CC2)c1O	.	.	0.0%	.	.
SMILES	Epigenetic reg	A549 tox	PINK1 expr mod	Nrf2 activator	Nrf2 inh
CN(C)c1ccc(/C=C/c2ccc3ccccc3n2)cc1	?	?	?	-3.4%	?
CCC1C(=O)NCCN1Cc1ccc2c(c1)CN(Cc1cccc(OC)c1)CCO2 (stereo unspecified)	.	.	-0.5%	.	.
C=CCOC(=O)C(C(C)=O)C(NC(=O)OC)c1cccc(C)c1 (stereo unspecified)	0.0%[10.1 µM]	.	.	.	.
CCOc1ccccc1NC(=O)C1COc2ccccc2O1 (stereo unspecified)	.	13.2%	-0.7%	6.31µM*	15.3%
COc1ccccc1NC(=O)N(Cc1ccco1)Cc1cc2cc(C)cc(C)c2[nH]c1=O	2.2%	?	1.1%	0.4%	23.1µM*
O=C1C=C(N2CCCCC2)c2ccccc2C1=O	.	18.4µM*	-1.5%	-2.9%	9.2µM*
COc1cccc(-c2cc(C(=O)Nc3cc(OC)c(OC)c(OC)c3)no2)c1	2.2%	-7.3%	11.2µM*	-0.3%	.
Cc1ccc(OCCn2c(-c3ccc(Br)cc3)nc3ccccc3c2=O)cc1C	-0.7%	-2.0%	1.1%	7.4%	-4.7%
CC1CCN(S(=O)(=O)c2ccc(NC(=O)C3CCN(C(=O)c4ccco4)CC3)cc2)CC1	.	1.9%	1.6%	4.4%	13µM*
CC(c1ccc(F)cc1)n1c(-c2ccc3ccccc3n2)n[nH]c1=S (stereo unspecified)	-0.9%	-11.9%	.	-0.4%	?
O=C(Nc1ccc(F)cc1)N1CCC(c2nc3c(nnn3Cc3cccc(Cl)c3)c(=O)[nH]2)CC1	1.0%	?	12.2%[38.3 µM]	3.8%	20.6µM*
COc1ccc(Cl)cc1NC(=O)CSC1=NN2CCCC(=O)N=C2S1	.	-12.7%	-0.1%	1.7%	23.1µM*
CNc1sc(C(=O)c2ccc(F)cc2)c(N)c1-c1nc2ccccc2s1	0.9%	-18.4%	-1.7%[38.3 µM]	11.2µM*	11.4%
COc1ccc(C(=O)N(O)c2ccccc2)cc1	0.8%	.	.	.	.
Cc1cc2c(s1)c1cnn(Cc3ccc(S(C)(=O)=O)cc3)c(=O)c1n2C	.	-13.6%	.	.	20.6µM*
COc1ccc(-c2noc(CCC(=O)NC3CCCCCC3)n2)cc1	.	1.3%	0.7%	0.2%	16.1%
Cc1ccc2nc(NC(=S)NC(=O)c3ccco3)sc2c1	2.1%	-3.1%	-1.3%	?	?
COc1ccccc1C(=O)Oc1c(Sc2ccccc2)c(C)nn1C(C)(C)C	-2.5%	-21.9%	2.0%	-2.8%	0.0%[9.27 µM]
CC(=O)Oc1ccc(-c2ccc(C(=O)Nc3cccc(S(=O)(=O)N4CCOCC4)c3)cc2)cc1	-2.7%	?	-0.1%	-0.7%	13µM*
CCN(Cc1ccccc1)S(=O)(=O)c1ccc(C(=O)Nc2nnc(C3CC3)o2)cc1	0.0%	-18.7%	-0.1%	-1.8%	8.2µM*
C=C(C)C(O)/C=C/c1ccc(C(F)(F)F)cc1 (stereo unspecified)	0.8%	.	.	.	.
COc1cc(S(=O)(=O)NCCc2c(C)[nH]c3ccccc23)c(C)cc1C	3.2%	-11.4%	2.6%	-0.4%	?
C=C1C(=O)OC2C=C(CO)C3OC3C3OC3(C)CC(OC(=O)/C(=C/C)COC(C)=O)C12 (stereo unspecified)	.	?	-3.1%	?	23.1µM*

Bioassay records deposited in PubChem by National Center for Advancing Translational Sciences (NCATS).
